Measured values reported in PubChem BioAssay (EPA / NIEHS).
Records with an inconclusive call do not appear. Some structures have more than one record in an assay (separate samples or runs), and their calls can disagree. Activity calls are given as the source filed them. The calls were made as follows, unless noted: active = hit-call score of the fitted dose curve at least 0.9, where 1 is the maximum; inactive = score below 0.9.

Tests used:
[1] = ATG_BRE_CIS: Attagene CIS-FACTORIAL HepG2 Assay for human Bone Morphogenetic Protein (BMP) Response Element (BRE) (AID 2282933); details: HepG2 BMP response element reporter, Attagene transcription factor profiling; actives raise or lower the signal
Summary of the method: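 Read-out: reporter mRNA induction quantified by RT-PCR and capillary electrophoresis after 24 h chemical exposure of transfected HepG2 cells. Endogenous factor activity on the BMP response element; gain or loss fitted against DMSO baseline.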

[2] = ATG_E_Box_CIS: Attagene CIS-FACTORIAL HepG2 Assay for human Enhancer Box (E-box) (AID 2282936); details: HepG2 E-box cis-reporter transcription, actives raise or lower the signal
Summary of the method: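 Fluorescent reporter fragments separated by capillary electrophoresis gave the signal; mRNA came from HepG2 cells transfected with cis-element reporters and treated 24 h. Curves fitted bidirectionally relative to DMSO controls.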

[3] = ATG_FoxO_CIS: Attagene CIS-FACTORIAL HepG2 Assay for human Forkhead box O (FoxO) (AID 2282943); details: HepG2 Attagene cis-reporter, FoxO element, mRNA; actives raise or lower the signal
Summary of the method: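 HepG2, transient MRTU transfection (cis element, endogenous TFs). Dose 24 h. TriZol RNA → oligo(dT) RT → PCR → 6-FAM primer extension → HpaI cut → CE. Gain/loss vs DMSO.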

[4] = ATG_GRE_CIS: Attagene CIS-FACTORIAL HepG2 Assay for human Glucocorticoid Response Elements (GRE) (AID 2282947); details: HepG2 GRE cis-reporter, Attagene multiplex mRNA; actives raise or lower the signal
Summary of the method: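 Multiplexed cis-reporter mRNA induction, HepG2, 24 h post-dose. RT-PCR, FAM-labelled, HpaI-digested amplicons by CE. Bidirectional fit vs DMSO.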

[5] = ATG_PPRE_CIS: Attagene CIS-FACTORIAL HepG2 Assay for human Peroxisome Proliferator-activated Response Element (PPRE) (AID 2282958); details: HepG2 PPRE cis-element reporter, Attagene transcription factor profiling; actives raise or lower the signal
Summary of the method: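 DMSO served as negative control and baseline for bidirectional curve fitting. Signal came from PPRE-regulated reporter mRNA in HepG2 cells, measured 24 h post-dosing by RT-PCR, 6-FAM primer extension and capillary electrophoresis.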

[6] = ATG_Sox_CIS: Attagene CIS-FACTORIAL HepG2 Assay for human SRY-box transcription factor (SOX) (AID 2282960); details: HepG2 Attagene cis-factorial SOX reporter, mRNA; actives raise or lower the signal
Summary of the method: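 Fluorescence-labelled cDNA fragments from reporter transcripts, sized by CE, give the signal. Cells: HepG2, transiently transfected with cis-regulated reporter units. Exposure 24 h; DMSO negative control; bidirectional curve fitting.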

[7] = ATG_SREBP_CIS: Attagene CIS-FACTORIAL HepG2 Assay for human Sterol Regulatory Element Binding (SREBP) (AID 2282962); details: HepG2 Attagene cis-factorial SREBP reporter, mRNA; actives raise or lower the signal
Summary of the method: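 Endogenous factor activity is measured in HepG2 through multiplexed reporter units under cis-element control. Following a 24 h incubation, reporter transcripts are reverse-transcribed, PCR-amplified and sized by capillary electrophoresis; activity is fitted in both directions relative to DMSO.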

[8] = target: X-box-binding protein 1 (Homo sapiens) (UniProt P17861); assay: ATG_Xbp1_CIS: Attagene CIS-FACTORIAL HepG2 Assay for human X-box Binding Protein 1 (XBP1) (AID 2282972); details: HepG2 XBP1 cis-element reporter, Attagene multiplex; actives raise or lower the signal
X-box-binding protein 1 (Homo sapiens), sequence (P17861 whole entry, looked up): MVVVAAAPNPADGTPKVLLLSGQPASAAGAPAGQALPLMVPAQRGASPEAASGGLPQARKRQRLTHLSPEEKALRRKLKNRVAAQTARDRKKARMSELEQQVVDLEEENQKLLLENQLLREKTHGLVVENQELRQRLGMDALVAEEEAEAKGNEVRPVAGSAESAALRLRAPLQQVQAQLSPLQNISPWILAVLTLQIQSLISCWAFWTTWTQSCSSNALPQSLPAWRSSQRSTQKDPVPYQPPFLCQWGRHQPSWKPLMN
Summary of the method: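 Multiplexed cis-reporter readout in transfected HepG2 liver cells. Exposure lasted 24 hours. Activity in either direction was fitted against DMSO as negative control and baseline.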

[9] = target: Hepatocyte nuclear factor 4-alpha (Homo sapiens) (UniProt P41235); assay: ATG_HNF4a_TRANS: Attagene TRANS-FACTORIAL HepG2 Assay for human Hepatocyte Nuclear Factor 4 alpha (HNF4a) (AID 2282982; active = hit-call score of the fitted dose curve at least 0.9, where 1 is the maximum); details: HepG2 HNF4a transactivation reporter, mRNA readout
Hepatocyte nuclear factor 4-alpha (Homo sapiens), sequence (P41235 whole entry, looked up): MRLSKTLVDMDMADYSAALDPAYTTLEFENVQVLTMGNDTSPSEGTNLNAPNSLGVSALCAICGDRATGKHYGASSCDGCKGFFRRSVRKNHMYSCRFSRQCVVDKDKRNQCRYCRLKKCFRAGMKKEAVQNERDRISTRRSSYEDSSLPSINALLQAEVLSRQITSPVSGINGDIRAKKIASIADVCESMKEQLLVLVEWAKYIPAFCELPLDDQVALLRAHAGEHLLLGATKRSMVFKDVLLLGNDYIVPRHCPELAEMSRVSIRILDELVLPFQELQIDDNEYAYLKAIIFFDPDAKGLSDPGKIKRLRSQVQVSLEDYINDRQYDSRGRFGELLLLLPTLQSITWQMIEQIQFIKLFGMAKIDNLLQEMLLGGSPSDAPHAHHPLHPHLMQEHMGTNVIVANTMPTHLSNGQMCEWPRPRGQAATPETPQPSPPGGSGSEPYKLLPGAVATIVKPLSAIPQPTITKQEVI
Summary of the method: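 Multiplexed reporter assay: transfected HepG2, 24 h exposure, total RNA → oligo(dT) RT → PCR → 6-FAM extension → HpaI digest → CE fluorescence. DMSO = negative control.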

[10] = ATG_M_06_TRANS: Attagene TRANS-FACTORIAL HepG2 Assay for M06 Transcription Factor (Internal Marker) (AID 2282983; active = hit-call score of the fitted dose curve at least 0.9, where 1 is the maximum;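 also: reporter transcript level by RT-PCR then capillary electrophoresis fluorescence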); details: HepG2 Attagene TRANS M06 internal marker reporter
Summary of the method: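 mRNA levels of a reporter transcript, quantified as FAM fluorescence on capillary electrophoresis, served as readout. HepG2 cells expressing exogenous GAL4-chimera reporter constructs were exposed for 24 h. Gain of signal over DMSO was evaluated.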

[11] = ATG_NFI_CIS: Attagene CIS-FACTORIAL HepG2 Assay for human Nuclear Factor I (NFI) (AID 2282989); details: HepG2 cis-regulatory reporter, NFI response element transcription; actives raise or lower the signal
Summary of the method: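 Read-out: reporter mRNA via RT-PCR plus capillary electrophoresis with fluorescence detection. Transiently transfected HepG2 (endogenous TF activity on cis promoters), 24 h compound exposure; gain or loss of signal fitted against DMSO.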

[12] = target: Peroxisome proliferator-activated receptor gamma (Homo sapiens) (UniProt P37231); assay: ATG_PPARg_TRANS: Attagene TRANS-FACTORIAL HepG2 Assay for human Peroxisome Proliferator-activated Receptor-gamma (PPARg) (AID 2283007; active = hit-call score of the fitted dose curve at least 0.9, where 1 is the maximum)
Peroxisome proliferator-activated receptor gamma (Homo sapiens), sequence (P37231 whole entry, looked up, the tested form may be a part): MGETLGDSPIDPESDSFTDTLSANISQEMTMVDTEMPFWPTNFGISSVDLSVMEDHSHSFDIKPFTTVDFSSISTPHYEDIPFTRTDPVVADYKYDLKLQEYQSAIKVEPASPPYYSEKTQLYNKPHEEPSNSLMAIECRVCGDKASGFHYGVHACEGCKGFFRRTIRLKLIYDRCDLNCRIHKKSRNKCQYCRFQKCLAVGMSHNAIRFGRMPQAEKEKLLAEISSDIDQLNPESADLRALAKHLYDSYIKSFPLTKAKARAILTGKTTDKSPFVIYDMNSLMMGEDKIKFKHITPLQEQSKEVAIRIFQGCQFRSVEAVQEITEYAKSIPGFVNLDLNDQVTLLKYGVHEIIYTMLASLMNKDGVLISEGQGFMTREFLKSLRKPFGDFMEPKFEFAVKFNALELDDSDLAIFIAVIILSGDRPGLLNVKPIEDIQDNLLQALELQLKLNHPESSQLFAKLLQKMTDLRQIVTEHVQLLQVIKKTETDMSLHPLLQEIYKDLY
Summary of the method: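 Chimeric NR-Gal4 transactivation is measured in transiently transfected HepG2 cells by reporter mRNA induction at 24 h. Detection uses RT-PCR with fluorescent labelling and capillary electrophoresis; DMSO defines baseline.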

[13] = target: Nuclear receptor subfamily 1 group I member 2 (Homo sapiens) (UniProt O75469); assay: ATG_PXR_TRANS: Attagene TRANS-FACTORIAL HepG2 Assay for human Pregnane X Receptor (PXR) (AID 2283008; active = hit-call score of the fitted dose curve at least 0.9, where 1 is the maximum)
Nuclear receptor subfamily 1 group I member 2 (Homo sapiens), sequence (O75469 whole entry, looked up, the tested form may be a part): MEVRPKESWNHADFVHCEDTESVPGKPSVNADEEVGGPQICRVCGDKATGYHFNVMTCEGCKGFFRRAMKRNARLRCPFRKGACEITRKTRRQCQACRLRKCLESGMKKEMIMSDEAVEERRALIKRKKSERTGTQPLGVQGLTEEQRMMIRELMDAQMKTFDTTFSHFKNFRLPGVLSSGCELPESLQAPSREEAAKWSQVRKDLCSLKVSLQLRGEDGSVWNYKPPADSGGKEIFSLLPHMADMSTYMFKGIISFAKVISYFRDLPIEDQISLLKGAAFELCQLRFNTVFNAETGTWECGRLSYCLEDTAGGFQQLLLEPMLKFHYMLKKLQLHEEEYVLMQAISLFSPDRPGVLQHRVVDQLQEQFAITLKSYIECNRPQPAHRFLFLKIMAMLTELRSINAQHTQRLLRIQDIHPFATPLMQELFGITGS
Summary of the method: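 HepG2 transfected (FuGene 6) with GAL4-UAS reporter units + PXR-Gal4 chimera; dosed 24 h. Total RNA → oligo(dT) RT → PCR → 6-FAM primer extension → HpaI cut → CE. Gain-of-signal vs DMSO.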

[14] = target: Retinoic acid receptor RXR-alpha (Homo sapiens) (UniProt P19793); assay: ATG_RXRa_TRANS: Attagene TRANS-FACTORIAL HepG2 Assay for human Retinoid X Receptor alpha (RXRa) (AID 2283012; active = hit-call score of the fitted dose curve at least 0.9, where 1 is the maximum)
Retinoic acid receptor RXR-alpha (Homo sapiens), sequence (P19793 whole entry, looked up, the tested form may be a part): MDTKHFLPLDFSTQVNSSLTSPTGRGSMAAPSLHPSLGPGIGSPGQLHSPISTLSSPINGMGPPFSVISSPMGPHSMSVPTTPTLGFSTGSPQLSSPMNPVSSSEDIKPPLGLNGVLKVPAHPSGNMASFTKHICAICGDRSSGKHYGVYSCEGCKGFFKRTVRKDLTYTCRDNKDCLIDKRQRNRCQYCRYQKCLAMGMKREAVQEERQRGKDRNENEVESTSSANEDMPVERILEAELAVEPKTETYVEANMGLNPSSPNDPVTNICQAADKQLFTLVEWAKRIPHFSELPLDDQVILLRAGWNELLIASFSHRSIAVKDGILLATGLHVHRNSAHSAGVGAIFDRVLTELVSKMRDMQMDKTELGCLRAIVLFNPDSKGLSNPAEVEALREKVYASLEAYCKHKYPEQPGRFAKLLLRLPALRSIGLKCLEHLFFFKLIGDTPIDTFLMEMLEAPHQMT
Summary of the method: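 Chimeric NR-GAL4 trans-activation in HepG2, 24 h treatment; reporter transcripts quantified by fluorescence on capillary electrophoresis, analysed for upward change from DMSO.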

[15] = target: human Retinoid X Receptor beta (RXRb), RXRB (gene 6257) (UniProt P28702); assay: ATG_RXRb_TRANS: Attagene TRANS-FACTORIAL HepG2 Assay for human Retinoid X Receptor beta (RXRb) (AID 2283013; active = hit-call score of the fitted dose curve at least 0.9, where 1 is the maximum)
human Retinoid X Receptor beta (RXRb), RXRB (gene 6257), sequence (P28702 whole entry, looked up, the tested form may be a part): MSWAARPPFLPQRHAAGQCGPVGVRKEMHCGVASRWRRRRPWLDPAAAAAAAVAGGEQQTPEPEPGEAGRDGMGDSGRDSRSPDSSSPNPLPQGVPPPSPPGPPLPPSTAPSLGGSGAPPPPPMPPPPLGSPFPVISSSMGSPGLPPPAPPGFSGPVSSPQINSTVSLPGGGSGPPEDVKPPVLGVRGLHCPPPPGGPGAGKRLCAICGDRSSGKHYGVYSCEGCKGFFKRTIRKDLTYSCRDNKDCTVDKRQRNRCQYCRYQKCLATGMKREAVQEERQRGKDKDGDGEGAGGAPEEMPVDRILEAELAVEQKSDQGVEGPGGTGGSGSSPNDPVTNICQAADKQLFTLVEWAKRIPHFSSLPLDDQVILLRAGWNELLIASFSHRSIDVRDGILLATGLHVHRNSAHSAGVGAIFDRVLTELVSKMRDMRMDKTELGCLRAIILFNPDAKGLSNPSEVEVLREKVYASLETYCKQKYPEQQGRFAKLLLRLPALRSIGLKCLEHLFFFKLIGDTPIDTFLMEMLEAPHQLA
Summary of the method: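 After a 24 h incubation with test chemical, transfected HepG2 cells carrying NR-Gal4 fusions and GAL4-UAS reporter transcription units yield RNA whose reporter cDNA is FAM-labelled, HpaI-cut and sized by capillary electrophoresis; increases over DMSO are scored.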

[16] = target: Cellular tumor antigen p53 (Homo sapiens) (UniProt P04637); assay: TOX21_p53_BLA_p5_ratio: Tox21 HCT-116 p53 Agonism Beta-lactamase Assay, Ratio, Phase 5 (AID 2283599; active = hit-call score of the fitted dose curve at least 0.9, where 1 is the maximum)
Cellular tumor antigen p53 (Homo sapiens), sequence (P04637 whole entry, looked up): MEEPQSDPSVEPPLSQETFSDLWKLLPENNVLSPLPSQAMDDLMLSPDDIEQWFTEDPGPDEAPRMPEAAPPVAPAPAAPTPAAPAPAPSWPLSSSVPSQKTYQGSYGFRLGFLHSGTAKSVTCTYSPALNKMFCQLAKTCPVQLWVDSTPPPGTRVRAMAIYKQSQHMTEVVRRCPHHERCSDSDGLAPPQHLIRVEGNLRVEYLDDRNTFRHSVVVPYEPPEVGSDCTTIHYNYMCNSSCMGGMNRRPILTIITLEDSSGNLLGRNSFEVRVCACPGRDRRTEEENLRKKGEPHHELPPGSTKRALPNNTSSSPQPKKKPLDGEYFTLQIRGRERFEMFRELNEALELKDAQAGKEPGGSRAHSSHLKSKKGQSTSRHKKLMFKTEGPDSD
Summary of the method: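 Beta-lactamase reporter ratio (blue 460 nm over green 530 nm, 405 nm excitation) after 2 h CCF4-AM loading, in HCT-116 cells exposed 16 h at 37 C to compounds pinned at 217-fold dilution. Increases relative to DMSO baseline scored.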

[17] = target: Nuclear respiratory factor 1 (Homo sapiens) (UniProt Q16656); assay: ATG_NRF1_CIS: Attagene CIS-FACTORIAL HepG2 Assay for human Nuclear Respiratory Factor 1 (NRF1) Orphan Gene (AID 2282987); details: HepG2 NRF1 cis-element reporter, Attagene multiplex; actives raise or lower the signal
Nuclear respiratory factor 1 (Homo sapiens), sequence (Q16656 whole entry, looked up): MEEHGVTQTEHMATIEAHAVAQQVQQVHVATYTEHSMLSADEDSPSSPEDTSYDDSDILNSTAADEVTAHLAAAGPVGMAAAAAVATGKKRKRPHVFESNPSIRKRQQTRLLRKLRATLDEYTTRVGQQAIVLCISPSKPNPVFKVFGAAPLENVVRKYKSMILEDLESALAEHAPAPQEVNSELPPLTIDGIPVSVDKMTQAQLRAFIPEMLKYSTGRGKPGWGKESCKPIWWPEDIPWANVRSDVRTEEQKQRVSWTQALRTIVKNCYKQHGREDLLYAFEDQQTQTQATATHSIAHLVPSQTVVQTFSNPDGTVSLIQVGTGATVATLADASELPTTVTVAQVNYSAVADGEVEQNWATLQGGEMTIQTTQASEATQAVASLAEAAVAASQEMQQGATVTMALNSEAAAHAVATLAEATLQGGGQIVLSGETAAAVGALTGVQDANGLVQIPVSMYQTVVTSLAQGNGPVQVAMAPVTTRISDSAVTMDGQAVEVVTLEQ
Summary of the method: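 Reporter mRNA induction or loss in HepG2 cells after 24 h dosing; cis-regulated reporter constructs report endogenous transcription-factor activity. Quantified by RT-PCR/capillary electrophoresis fluorescence, DMSO-referenced.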

[18] = ATG_PBREM_CIS: Attagene CIS-FACTORIAL HepG2 Assay for human Phenobarbital-responsive Enhancer Module (PBREM) (AID 2282955); details: HepG2 PBREM cis-reporter, Attagene multiplexed transcription; actives raise or lower the signal
Summary of the method: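 Multiplexed cis-reporter readout in human hepatoma HepG2 cells; PBREM-regulated transcript quantified after 24 h exposure by fluorescent RT-PCR fragment analysis. Signal changes up or down fitted relative to DMSO.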

[19] = target: Cellular tumor antigen p53 (Homo sapiens) (UniProt P04637); assay: TOX21_p53_BLA_p3_ratio: Tox21 HCT-116 p53 Agonism Beta-lactamase Assay, Ratio, Phase 3 (AID 2283596; active = hit-call score of the fitted dose curve at least 0.9, where 1 is the maximum)
Summary of the method: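 Cells were seeded at 4000/well, rested 5 h at 37C, then dosed with DMSO compound solutions (217-fold dilution) for 16 h. CCF4-AM substrate was loaded for 2 h at room temperature, and the 460/530 nm emission ratio was fitted for gain of signal versus DMSO.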

[20] = target: Cellular tumor antigen p53 (Homo sapiens) (UniProt P04637); assay: TOX21_p53_BLA_p4_ratio: Tox21 HCT-116 p53 Agonism Beta-lactamase Assay, Ratio, Phase 4 (AID 2283601; active = hit-call score of the fitted dose curve at least 0.9, where 1 is the maximum)
Summary of the method: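 Signal is the blue/green (460nm/530nm) ratio of cleaved versus uncleaved CCF4-AM substrate, read after 2 h substrate loading. Cells were HCT116 carrying the p53-responsive beta-lactamase reporter, dosed 16 h at 37C, 5% CO2; CellTiter-Glo measured in parallel.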

Measured: AC50

CN(C)CCC#N
not listed: [17] | [18] | [19] | [20]
inactive: all other assays above

CC(C)C(=O)Cl
inactive: [1] | [3] | [4] | [5] | [6] | [7] | [8] | [17] | [11] | [14] | [15]

O=C(NC(=O)c1c(F)cccc1F)Nc1ccc(Oc2ccc(C(F)(F)F)cc2Cl)cc1F
active: [12] 3.59 µM
not listed: [2] | [4] | [6] | [8] | [10] | [11]
inactive: all other assays above

C=CCO
inactive: [2] | [3] | [4] | [18] | [6] | [8] | [17] | [11] | [19] | [16] | [20]

[CH3][Sn]([CH3])([Cl])[Cl]
not listed: [4] | [6] | [10] | [14] | [16] | [17] | [19] | [20]
inactive: all other assays above

CC(C)CCCCCCCOC(=O)c1ccccc1C(=O)OCCCCCCCC(C)C
inactive: [2] | [3] | [4] | [18] | [7] | [8] | [13] | [14] | [16]

CC[N+](=O)[O-]
not listed: [2] | [3] | [8] | [14]
inactive: all other assays above

c1ccc(Nc2ccc3ccccc3c2)cc1
active: [5] 39.8 µM | [12] 18 µM | [13] 7.59 µM | [20] 73.5 µM
inactive: [4] | [18] | [6] | [7] | [9] | [10] | [17] | [14] | [19] | [16] | [20]

CCOC(=O)NC(=S)Nc1ccccc1NC(=S)NC(=O)OCC
active: [13] 0.77 µM | [19] 85.4 µM | [16] 77.3 µM
not listed: [6] | [14] | [15] | [17] | [18] | [20]
inactive: all other assays above

c1ccc2c(c1)CCCC2
not listed: [1] | [5] | [7] | [10] | [12] | [13] | [15] | [17]
inactive: all other assays above

CNC(=O)Oc1cc(C)c(SC)c(C)c1
active: [5] 36.4 µM | [6] 27.1 µM | [8] 68.3 µM | [13] 13.3 µM | [15] 30.2 µM
not listed: [2] | [12] | [16] | [19] | [20]
inactive: all other assays above

CCOP(=O)(OCC)Oc1ccc([N+](=O)[O-])cc1
not listed: [1] | [2] | [3] | [4] | [9] | [11] | [17]
inactive: all other assays above
